Experiment [1] can be described thus: NCI Yeast Anticancer Drug Screen. Data for the rad50 strain (AID 155).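 Further: 0% = growth of vehicle-only cultures of the same strain.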 The following applies: S. cerevisiae rad50 strain growth inhibition, stronger effect = higher value. The essentials: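 Genetically altered yeast (DNA repair pathway); compound treatment; growth inhibition vs vehicle ctrl.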
Experiment [2] in a line: NCI Yeast Anticancer Drug Screen. Data for the mec2-1 strain (AID 157). To be noted: S. cerevisiae mec2-1 strain, stronger effect = higher value. The essentials: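 Compounds were applied to mec2-1 yeast cells. Their growth was then compared with that of vehicle-treated cultures to give growth inhibition.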
The nature of experiment [3]: NCI Yeast Anticancer Drug Screen. Data for the sgs1 mgt1 strain (AID 161).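 Further: 0% = growth of cultures given vehicle only.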 To be noted: S. cerevisiae sgs1 mgt1 strain, stronger effect = higher value. The essentials: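 Yeast cells carrying a defined DNA-repair defect were exposed to test compounds. Growth inhibition was measured relative to vehicle-treated controls.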
Experiment [4] is described as follows: NCI Yeast Anticancer Drug Screen. Data for the cln2 rad14 strain (AID 165).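 Further: 0% = growth equal to vehicle treated cultures.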 To be noted: S. cerevisiae cln2 rad14 strain, stronger effect = higher value. The essentials: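 Strain: cln2 rad14 yeast, altered in cell cycle control and DNA damage repair. Read-out: growth inhibition vs vehicle.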
A short description of experiment [5]: NCI Yeast Anticancer Drug Screen. Data for the bub3 strain (AID 167). To be noted: S. cerevisiae bub3 mutant strain, stronger effect = higher value. Put shortly:
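Yeast carrying a defined mutation is treated with each compound, and growth is compared with that of vehicle-exposed cells to give inhibition.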

Experiment [6] in a line: NCI Yeast Anticancer Drug Screen. Data for the mlh1 rad18 strain (AID 175). To be noted: S. cerevisiae mlh1 rad18 strain growth inhibition, stronger effect = higher value. The essentials:
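A repair-deficient yeast strain is exposed to test compound, and growth is scored relative to vehicle-treated controls.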

The mark [7] stands for this setting: at 5.0 µM (retest, dose inferred, filed as 0.5).
[8] abbreviates: at 50.0 µM (retest, dose inferred, filed as 5.0).

The panel holds about 79,000 compounds, 15% with a hit somewhere; the sample as a whole holds those more often. A number with no mark means an inactive call. Calls of active or inactive are those of the source. No stated cut-off is given here; in the data, active means growth inhibition above about 70%; inactive means the rest. *1 amine or outer side, *2 acyl side, *3 side chain or, on linkers, in order; H or OH if unused. Where a SMILES comes first, the peptide text is derived from it. [ ]: non-standard residue; d: D form. The star is where a group is joined. X5 = CCC(=O)CC1CC(C)CC(C(=O)[*:2])N1[*:1]; X4 = CCCCCCCCC(C)C(=O)*; Aib = CC(C)(N)C(=O)O; X6 = CC(CN(C)CCO)N*

As for `C/C=C/c1cc2c(c(=O)o1)C(=O)[C@@H](O)[C@H](C)O2`, the growth inhibition is 8% in experiment [1] (setting [7]); 17% in experiment [1] (setting [8]); 23.5% in experiment [1] (at 50.0 µM); 11% in experiment [2] (setting [7]); 21% in experiment [2] (setting [8]); 2% in experiment [2] (at 50.0 µM). Also, the growth inhibition is 15% in experiment [3] (setting [7]); 30% in experiment [3] (setting [8]); 34.5% in experiment [3] (at 50.0 µM); 8% in experiment [4] (setting [7]); 11% in experiment [4] (setting [8]); -1.15% in experiment [4] (at 50.0 µM). Further, the growth inhibition is 14% in experiment [5] (setting [7]); 28% in experiment [5] (setting [8]); 18.9% in experiment [5] (at 50.0 µM); 8% in experiment [6] (setting [7]); 26% in experiment [6] (setting [8]); 60.3% in experiment [6] (at 50.0 µM).
On to `CCCCCCCCC(C)C(=O)N1CCCC1C(=O)N1C(CC(=O)CC)CC(C)CC1C(=O)NC(C)C(=O)NC(C)(C)C(=O)NC(C)(C)C(=O)NC(C(=O)NC(C)C(=O)NC(C)(C)C(=O)NC(C)(C)C(=O)NC(C)CN(C)CCO)C(C)CC` (stereo not drawn) (X4-P[X5]A[Aib][Aib]IA[Aib][Aib]-X6; configuration not given here), for which the growth inhibition in experiment [1] (setting [7]) was 98% (active); in experiment [1] (setting [8]) it was 100% (active); in experiment [1] (at 50.0 µM), 91.6% (active); in experiment [2] (setting [7]), 99% (active); in experiment [2] (setting [8]) it was 100% (active); in experiment [2] (at 50.0 µM) it was 93.5% (active). Besides, the growth inhibition is 99% (active) in experiment [3] (setting [7]); 100% (active) in experiment [3] (setting [8]); 92.8% (active) in experiment [3] (at 50.0 µM); 99% (active) in experiment [4] (setting [7]); 99% (active) in experiment [4] (setting [8]); 90.9% (active) in experiment [4] (at 50.0 µM). For the same molecule, the growth inhibition was 99% (active) in experiment [5] (setting [7]); 99% (active) in experiment [5] (setting [8]); 92.4% (active) in experiment [5] (at 50.0 µM); 99% (active) in experiment [6] (setting [7]); 99% (active) in experiment [6] (setting [8]); 89.7% (active) in experiment [6] (at 50.0 µM).
As to `CCCCCCCCCCCCNCCCc1ccccc1`, the growth inhibition in experiment [1] (setting [7]) was 99% (active); in experiment [1] (setting [8]), 98% (active); in experiment [1] (at 50.0 µM) it was 98.1% (active); in experiment [2] (setting [7]) it was 100% (active); in experiment [2] (setting [8]), 99% (active); in experiment [2] (at 50.0 µM), 99.2% (active). Also, the growth inhibition in experiment [3] (setting [7]) was 100% (active); in experiment [3] (setting [8]), 99% (active); in experiment [3] (at 50.0 µM) it was 98.5% (active); in experiment [4] (setting [7]) it was 99% (active); in experiment [4] (setting [8]), 97% (active); in experiment [4] (at 50.0 µM) it was 98.8% (active). Besides, the growth inhibition is 99% (active) in experiment [5] (setting [7]); 99% (active) in experiment [5] (setting [8]); 98% (active) in experiment [5] (at 50.0 µM); 99% (active) in experiment [6] (setting [7]); 99% (active) in experiment [6] (setting [8]); 98.5% (active) in experiment [6] (at 50.0 µM).
With `CCCCCCCCC(=O)OCCCC(CCC(CCC1CCCO1)OC(=O)CCCCCCCC)OC(=O)CCCCCCCC` (stereo not drawn), the growth inhibition in experiment [1] (setting [7]) is -19%; in experiment [1] (setting [8]), 10%; in experiment [1] (at 50.0 µM), 82.3% (active); in experiment [2] (setting [7]) it was 3%; in experiment [2] (setting [8]) it was 12%; in experiment [2] (at 50.0 µM) it was 37%. Moreover, the growth inhibition in experiment [3] (setting [7]) is -12%; in experiment [3] (setting [8]), 33%; in experiment [3] (at 50.0 µM) it was 42.4%; in experiment [4] (setting [7]), -17%; in experiment [4] (setting [8]), 31%; in experiment [4] (at 50.0 µM), 14.3%. Moreover, the growth inhibition in experiment [5] (setting [7]) is -7%; in experiment [5] (setting [8]) it was 12%; in experiment [5] (at 50.0 µM) it was 29.8%; in experiment [6] (setting [7]), -2%; in experiment [6] (setting [8]), 23%; in experiment [6] (at 50.0 µM) it was 62.4%.
Turning to `CCCCOS(=O)(=O)c1ccccc1`, the growth inhibition in experiment [1] (setting [7]) was 7%; in experiment [1] (setting [8]), -25%; in experiment [1] (at 50.0 µM) it was -6%; in experiment [2] (setting [7]) it was 10%; in experiment [2] (setting [8]), 1%; in experiment [2] (at 50.0 µM) it was -2.6%. The growth inhibition was 0% in experiment [3] (setting [7]); 1% in experiment [3] (setting [8]); 8.95% in experiment [3] (at 50.0 µM); 5% in experiment [4] (setting [7]); 0% in experiment [4] (setting [8]); -23.1% in experiment [4] (at 50.0 µM). The growth inhibition in experiment [5] (setting [7]) was -23%; in experiment [5] (setting [8]) it was -6%; in experiment [5] (at 50.0 µM), 0.8%; in experiment [6] (setting [7]), 3%; in experiment [6] (setting [8]), 1%; in experiment [6] (at 50.0 µM) it was 14.2%.
In the case of `N=C1C(=N)c2ccccc2-c2ccccc21`, the growth inhibition in experiment [1] (setting [7]) is 9%; in experiment [1] (setting [8]), 99% (active); in experiment [1] (at 50.0 µM), 88.8% (active); in experiment [2] (setting [7]), 25%; in experiment [2] (setting [8]) it was 100% (active); in experiment [2] (at 50.0 µM), 91.2% (active). Besides, the growth inhibition in experiment [3] (setting [7]) was 17%; in experiment [3] (setting [8]) it was 38%; in experiment [3] (at 50.0 µM), 91.9% (active); in experiment [4] (setting [7]) it was 18%; in experiment [4] (setting [8]) it was 87% (active); in experiment [4] (at 50.0 µM), 91.7% (active). The growth inhibition in experiment [5] (setting [7]) is 11%; in experiment [5] (setting [8]) it was 99% (active); in experiment [5] (at 50.0 µM) it was 89.6% (active); in experiment [6] (setting [7]), 19%; in experiment [6] (setting [8]), 99% (active); in experiment [6] (at 50.0 µM), 89.2% (active).
With `O=C(CCc1ccccc1)ON1C(=S)NC(c2ccccc2)(c2ccccc2)C1=S`, the growth inhibition in experiment [1] (setting [7]) is 14%; in experiment [1] (setting [8]), 42%; in experiment [1] (at 50.0 µM), 29.7%; in experiment [2] (setting [7]), 0%; in experiment [2] (setting [8]), 22%; in experiment [2] (at 50.0 µM) it was 55.7%. In addition, the growth inhibition in experiment [3] (setting [7]) was -11%; in experiment [3] (setting [8]), 64%; in experiment [3] (at 50.0 µM) it was 63.3%; in experiment [4] (setting [7]) it was 16%; in experiment [4] (setting [8]), 59%; in experiment [4] (at 50.0 µM), 70.2% (active). The growth inhibition in experiment [5] (setting [7]) was 0%; in experiment [5] (setting [8]), 47%; in experiment [5] (at 50.0 µM), 79.2% (active); in experiment [6] (setting [7]) it was 13%; in experiment [6] (setting [8]), 61%; in experiment [6] (at 50.0 µM), 72.4% (active).
As to `NC(=Nc1nc(-c2ccccn2)cc2ccccc12)c1ccccn1`, the growth inhibition was 54% in experiment [1] (setting [7]); 70% (active) in experiment [1] (setting [8]); 77.2% (active) in experiment [1] (at 50.0 µM); 54% in experiment [2] (setting [7]); 66% in experiment [2] (setting [8]); 67.7% in experiment [2] (at 50.0 µM). Further, the growth inhibition in experiment [3] (setting [7]) was 64%; in experiment [3] (setting [8]) it was 72% (active); in experiment [3] (at 50.0 µM), 69.2%; in experiment [6] (setting [7]) it was 61%; in experiment [6] (setting [8]), 69%; in experiment [6] (at 50.0 µM), 72.2% (active).
For `Cc1cc(O)c(O)c(C(C)(C)CC(C)(C)C)c1`, the growth inhibition in experiment [1] (setting [7]) is 36%; in experiment [1] (setting [8]) it was 87% (active); in experiment [1] (at 50.0 µM), 91.3% (active); in experiment [2] (setting [7]), 38%; in experiment [2] (setting [8]) it was 83% (active); in experiment [2] (at 50.0 µM), 92.5% (active). For the same molecule, the growth inhibition in experiment [3] (setting [7]) was 97% (active); in experiment [3] (setting [8]) it was 100% (active); in experiment [4] (setting [7]) it was 78% (active); in experiment [4] (setting [8]), 100% (active); in experiment [5] (setting [7]), 94% (active); in experiment [5] (setting [8]), 99% (active). The figures for the growth inhibition in experiment [6] (setting [7]), in experiment [6] (setting [8]) and in experiment [6] (at 50.0 µM) were 23%, 73% (active) and 91.2% (active), respectively.
In the case of `CCN1/C(=C/C(C)=C/c2sc3ccc4ccccc4c3[n+]2CC)Sc2ccc3ccccc3c21`, the growth inhibition in experiment [1] (setting [7]) was 28%; in experiment [1] (setting [8]), 30%; in experiment [1] (at 50.0 µM), 79.8% (active); in experiment [2] (setting [7]), 30%; in experiment [2] (setting [8]) it was 36%; in experiment [2] (at 50.0 µM), 82% (active). Further, the growth inhibition was -7% in experiment [3] (setting [7]); 42% in experiment [3] (setting [8]); 81.7% (active) in experiment [3] (at 50.0 µM); 43% in experiment [5] (setting [7]); 10% in experiment [5] (setting [8]); 73.2% (active) in experiment [5] (at 50.0 µM). For the same molecule, the values for the growth inhibition in experiment [6] (setting [7]), in experiment [6] (setting [8]) and in experiment [6] (at 50.0 µM) were 41%, 35% and 69.9%, respectively.

The record behind these values is PubChem BioAssay (NCI).
